Reference: the supplement of paper PMC10849652
Of roughly 8,800 targets only a part is listed; those with a hit were picked by preference. About 0.5% of all pairs of compound and target were hits.

Tests used:
Experiment in all cases: log2 fold change, soluble protein after heating vs DMSO (PISA); higher = thermal stabilisation; K562 lysate, 10 uM; active = over 0.2 and 3.5 SD of the protein, either way, in both replicates (recomputed)
[1] = compound: C#Cc1cccc(Nc2ncnc3cc(OCCOC)c(OCCOC)cc23)c1 [erlotinib]
Method in brief: (§1)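 Quantification was by TMTpro 16plex LC-MS/MS with equalised channel sums, applied to the supernatant after 21,000xg for 90 min. Samples were crude K562 extract at 1 mg/mL protein in PBS pH 7.4 with 1 mM MgCl2, treated with 10 μM compound for 30 min, heated for 3 min across 48°C-58°C, pooled and brought to 0.5% NP-40 at 4°C. Values are log-two fold changes in thermal stability relative to solvent controls, from duplicates.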

[2] = compound: C/C(=N\NC(=O)C1=CC(=CC=C1)S(=O)(=O)N2CCOCC2)/C3=C(C=CC(=C3)Cl)O
Method in brief: as §1

[3] = compound: C1=CC(=CC=C1C2=NC3=C(N2)C=C(C=C3)C(=O)N)OC4=CC=C(C=C4)Cl
Method in brief: as §1

[4] = compound: C1=CC2=C(C=CC(=C2)/C=C\3/C(=O)NC(=NCC4=CC=CS4)S3)N=C1
Method in brief: as §1

[5] = compound: C1=CC2=NC=CN=C2C=C1/C=C/3\C(=O)NC(=O)S3
Method in brief: as §1

[6] = compound: C1=CC=C(C=C1)C2=NC(=C(N2)C3=CC=NC=C3)C4=CC(=C(C=C4)Cl)O
Method in brief: as §1

[7] = compound: C1=CC=C2C(=C1)C3=NNC4=CC=CC(=C43)C2=O
Method in brief: as §1

[8] = compound: C1CCN(C1)C(=O)NC2=CC=CC(=C2)NC3=NC=C(C(=N3)NCCC4=CN=CN4)Br
Method in brief: as §1

[9] = compound: C1CN(CCC1(CC2=CC=C(C=C2)Cl)N)C3=NC=NC4=C3C=CN4
Method in brief: as §1

[10] = compound: C1COCCN1CCN2C3=CC=CC=C3N=C2NC(=O)C4=CC(=CC=C4)[N+](=O)[O-] [IRAK-1-4 Inhibitor I]
Method in brief: as §1

Measured: log2 fold change

EIF2B5 (UniProt Q13144)
UniProt Q13144, sequence (Q13144 whole entry, looked up): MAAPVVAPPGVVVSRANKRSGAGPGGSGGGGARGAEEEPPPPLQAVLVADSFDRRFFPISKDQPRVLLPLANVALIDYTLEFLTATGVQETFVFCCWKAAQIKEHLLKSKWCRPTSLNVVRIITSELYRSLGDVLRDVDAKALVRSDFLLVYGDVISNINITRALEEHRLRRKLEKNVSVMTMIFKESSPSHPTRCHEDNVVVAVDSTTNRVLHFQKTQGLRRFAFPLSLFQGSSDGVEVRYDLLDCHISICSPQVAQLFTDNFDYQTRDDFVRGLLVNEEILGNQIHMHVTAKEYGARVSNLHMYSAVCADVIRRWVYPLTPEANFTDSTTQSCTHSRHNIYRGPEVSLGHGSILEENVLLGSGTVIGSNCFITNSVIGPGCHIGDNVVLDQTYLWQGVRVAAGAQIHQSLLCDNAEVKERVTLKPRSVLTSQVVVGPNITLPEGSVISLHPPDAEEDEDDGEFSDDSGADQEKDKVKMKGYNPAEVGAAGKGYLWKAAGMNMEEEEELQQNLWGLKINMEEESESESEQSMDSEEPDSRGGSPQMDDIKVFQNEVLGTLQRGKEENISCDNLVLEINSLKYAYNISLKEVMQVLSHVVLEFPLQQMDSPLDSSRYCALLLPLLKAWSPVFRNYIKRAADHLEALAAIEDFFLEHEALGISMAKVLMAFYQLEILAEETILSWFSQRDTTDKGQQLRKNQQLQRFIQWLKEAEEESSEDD
inactive: [1] 0.015 | [2] -0.052 | [3] -0.017 | [4] 0.011 | [5] 0.03 | [6] -0.011 | [7] -0.054 | [8] 0.006 | [9] 0.007 | [10] 0.027

GATAD2A isoform 3 (UniProt Q86YP4)
inactive: [1] 0.012 | [2] -0.124 | [3] -0.003 | [4] -0.034 | [5] 0.003 | [6] -0.002 | [7] -0.035 | [8] -0.037 | [9] 0.034 | [10] -0.016

ENO1 isoform 2 (UniProt P06733)
inactive: [1] -0.02 | [2] -0.039 | [3] -0.035 | [4] -0.021 | [5] -0.016 | [6] -0.003 | [7] -0.066 | [8] -0.033 | [9] 0.027 | [10] 0.015

GEMIN2 (UniProt O14893)
inactive: [1] 0.032 | [2] 0.047 | [3] -0.001 | [4] 0.053 | [5] 0.028 | [6] 0.015 | [7] -0.11 | [8] -0.007 | [9] 0.011 | [10] 0.05

FECH isoform 2 (UniProt P22830)
UniProt P22830, sequence (P22830 whole entry, looked up): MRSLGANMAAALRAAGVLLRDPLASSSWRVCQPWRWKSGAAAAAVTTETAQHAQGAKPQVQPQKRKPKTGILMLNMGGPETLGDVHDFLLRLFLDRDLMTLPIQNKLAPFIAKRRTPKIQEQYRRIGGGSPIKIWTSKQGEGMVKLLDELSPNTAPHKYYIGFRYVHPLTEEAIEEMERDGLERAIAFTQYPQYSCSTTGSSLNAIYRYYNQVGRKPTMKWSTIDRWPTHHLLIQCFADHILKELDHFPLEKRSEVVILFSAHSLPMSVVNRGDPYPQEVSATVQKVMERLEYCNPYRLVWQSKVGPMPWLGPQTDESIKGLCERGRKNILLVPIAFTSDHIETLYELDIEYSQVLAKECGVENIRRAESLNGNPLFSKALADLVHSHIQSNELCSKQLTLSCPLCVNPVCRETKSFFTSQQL
inactive: [1] 0.101 | [2] 0.062 | [3] -0.321 | [4] 0.42 | [5] -0.014 | [6] 0.354 | [7] 0.673 | [8] 0.183 | [9] -0.009 | [10] 0.644

ECH1 (UniProt Q13011)
UniProt Q13011, sequence (Q13011 whole entry, looked up): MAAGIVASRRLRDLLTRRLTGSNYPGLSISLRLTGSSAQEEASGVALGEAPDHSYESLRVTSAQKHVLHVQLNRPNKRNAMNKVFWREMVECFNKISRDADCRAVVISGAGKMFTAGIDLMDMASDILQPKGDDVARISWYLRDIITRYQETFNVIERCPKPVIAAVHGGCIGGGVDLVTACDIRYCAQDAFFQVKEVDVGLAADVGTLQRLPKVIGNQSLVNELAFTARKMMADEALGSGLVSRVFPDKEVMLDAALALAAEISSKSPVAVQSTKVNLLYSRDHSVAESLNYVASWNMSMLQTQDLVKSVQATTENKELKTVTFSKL
inactive: [1] -0.041 | [2] -0.049 | [3] -0.022 | [4] 0.002 | [5] -0.022 | [7] 0.232 | [8] -0.009 | [9] 0.017 | [10] -0.007
active: [6] 0.499

ENO2 (UniProt P09104)
inactive: [1] 0.013 | [2] 0.013 | [3] 0.03 | [4] -0.037 | [5] 0.056 | [6] -0.091 | [7] 0.024 | [8] 0.005 | [9] -0.02 | [10] -0.036

EXOC5 (UniProt O00471)
UniProt O00471, sequence (O00471 whole entry, looked up): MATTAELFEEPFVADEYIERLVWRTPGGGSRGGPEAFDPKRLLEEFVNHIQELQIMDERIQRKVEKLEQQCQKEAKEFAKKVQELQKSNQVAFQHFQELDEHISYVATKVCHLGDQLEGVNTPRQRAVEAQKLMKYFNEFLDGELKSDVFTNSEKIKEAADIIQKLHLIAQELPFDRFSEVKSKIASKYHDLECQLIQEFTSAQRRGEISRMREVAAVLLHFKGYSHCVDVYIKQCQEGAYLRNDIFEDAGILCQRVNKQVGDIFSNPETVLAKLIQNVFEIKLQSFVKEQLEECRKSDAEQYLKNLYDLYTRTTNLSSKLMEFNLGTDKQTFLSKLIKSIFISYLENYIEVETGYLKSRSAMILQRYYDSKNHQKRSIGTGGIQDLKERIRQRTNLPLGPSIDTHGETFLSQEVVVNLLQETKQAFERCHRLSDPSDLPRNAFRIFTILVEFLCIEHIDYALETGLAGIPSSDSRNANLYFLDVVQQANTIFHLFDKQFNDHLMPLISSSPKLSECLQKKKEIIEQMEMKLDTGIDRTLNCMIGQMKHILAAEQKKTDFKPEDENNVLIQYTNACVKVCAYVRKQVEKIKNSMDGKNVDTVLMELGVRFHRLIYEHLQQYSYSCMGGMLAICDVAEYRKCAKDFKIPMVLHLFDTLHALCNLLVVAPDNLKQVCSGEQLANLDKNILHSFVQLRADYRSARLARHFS
inactive: [1] 0.022 | [2] -0.021 | [3] -0.041 | [4] 0.033 | [5] -0.006 | [6] -0.013 | [7] -0.016 | [8] 0.005 | [9] 0.006 | [10] -0.011

ERLIN1 (UniProt O75477)
UniProt O75477, sequence (O75477 whole entry, looked up): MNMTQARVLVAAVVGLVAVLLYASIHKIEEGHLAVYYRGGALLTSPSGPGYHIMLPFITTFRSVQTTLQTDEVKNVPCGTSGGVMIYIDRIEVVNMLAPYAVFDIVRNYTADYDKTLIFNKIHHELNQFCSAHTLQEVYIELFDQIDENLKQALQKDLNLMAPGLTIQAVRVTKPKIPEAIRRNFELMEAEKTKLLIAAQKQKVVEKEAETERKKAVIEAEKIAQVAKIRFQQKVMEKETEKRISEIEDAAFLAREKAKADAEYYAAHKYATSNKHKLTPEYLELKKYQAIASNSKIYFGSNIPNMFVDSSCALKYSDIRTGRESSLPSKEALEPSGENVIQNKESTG
inactive: [1] -0.031 | [2] 0.123 | [3] -0.17 | [4] 0.072 | [5] -0.038 | [6] 0.015 | [7] -0.02 | [8] -0.015 | [9] -0.046 | [10] -0.071

FANCD2 isoform 1 (UniProt Q9BXW9)
inactive: [1] 0.059 | [2] 0.002 | [3] 0.019 | [4] -0.049 | [5] 0.01 | [6] 0.006 | [7] -0.092 | [8] -0.062 | [9] 0.095 | [10] 0.036

EDC3 (UniProt Q96F86)
inactive: [1] -0.008 | [2] -0.01 | [3] -0.023 | [4] -0.02 | [5] -0.031 | [6] 0.035 | [7] -0.011 | [8] -0.027 | [9] -0.013 | [10] 0

EXTL2 (UniProt Q9UBQ6)
inactive: [1] -0.02 | [2] -0.037 | [3] 0.072 | [4] 0.103 | [5] -0.443 | [6] 0 | [7] 0.092 | [8] 0.003 | [9] -0.007 | [10] -0.049

EXOC3 (UniProt O60645)
inactive: [1] 0.033 | [2] 0.027 | [3] 0.006 | [4] 0.033 | [5] 0.039 | [6] 0.011 | [7] -0.04 | [8] 0.018 | [9] -0.001 | [10] 0.013

FAM114A2 (UniProt Q9NRY5)
inactive: [1] -0.039 | [2] -0.068 | [3] 0.141 | [4] -0.028 | [5] -0.1 | [6] -0.052 | [7] 0.02 | [8] -0.045 | [9] -0.104 | [10] -0.002

GAA (UniProt P10253)
inactive: [1] 0.077 | [2] 0.046 | [3] 0.054 | [4] -0.041 | [5] -0.005 | [6] 0.006 | [7] -0.208 | [8] 0.007 | [9] 0.092 | [10] 0.025

GEMIN5 (UniProt Q8TEQ6)
inactive: [1] -0.001 | [2] 0.004 | [3] -0.012 | [4] 0.015 | [5] 0.032 | [6] -0.006 | [7] -0.034 | [8] 0 | [9] -0.006 | [10] -0.025

EEF1A1P5 (UniProt Q5VTE0)
inactive: [1] 0.014 | [2] -0.054 | [3] 0.023 | [4] 0 | [5] 0.001 | [6] -0.01 | [7] -0.065 | [8] -0.048 | [9] 0.022 | [10] 0.003

EIF2AK2 (UniProt P19525)
inactive: [1] 0.02 | [2] 0.011 | [3] -0.055 | [4] -0.072 | [5] 0.003 | [6] 0.005 | [7] -0.039 | [8] -0.013 | [9] 0.016 | [10] -0.011

EAPP (UniProt Q56P03)
inactive: [1] 0.012 | [3] 0.018 | [4] 0.098 | [5] 0.073 | [6] 0.011 | [7] -0.094 | [8] 0.024 | [9] 0.103 | [10] -0.014
active: [2] 0.349

FAM118A (UniProt Q9NWS6)
UniProt Q9NWS6, sequence (Q9NWS6 whole entry, looked up): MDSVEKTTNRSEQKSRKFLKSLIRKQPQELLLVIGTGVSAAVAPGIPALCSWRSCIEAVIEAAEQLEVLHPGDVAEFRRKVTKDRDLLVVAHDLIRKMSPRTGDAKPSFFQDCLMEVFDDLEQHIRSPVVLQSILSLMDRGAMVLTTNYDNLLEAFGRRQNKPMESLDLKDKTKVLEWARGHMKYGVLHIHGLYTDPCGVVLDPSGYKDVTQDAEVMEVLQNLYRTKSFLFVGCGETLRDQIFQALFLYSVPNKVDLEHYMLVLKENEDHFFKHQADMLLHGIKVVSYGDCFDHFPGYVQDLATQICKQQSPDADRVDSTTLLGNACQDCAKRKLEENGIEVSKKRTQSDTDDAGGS
inactive: [1] 0.03 | [2] -0.03 | [3] -0.016 | [4] 0.022 | [5] 0.029 | [6] 0.012 | [7] -0.006 | [8] 0.021 | [9] 0.048 | [10] 0.051

FBRSL1, A0A3B3IRR3
inactive: [1] -0.014 | [2] -0.021 | [3] 0.042 | [4] -0.03 | [5] 0 | [6] -0.028 | [7] -0.199 | [8] 0.043 | [9] -0.015 | [10] -0.024

ENY2 (UniProt Q9NPA8)
inactive: [1] 0.033 | [2] 0.03 | [3] -0.015 | [4] 0.002 | [5] -0.026 | [6] 0.043 | [7] 0.081 | [8] 0.104 | [9] -0.087 | [10] -0.019

EMC7 (UniProt Q9NPA0)
inactive: [1] 0.023 | [2] -0.011 | [3] -0.009 | [4] -0.02 | [5] -0.044 | [6] -0.011 | [7] -0.052 | [8] -0.002 | [9] 0.011 | [10] 0.02

FARSA (UniProt Q9Y285)
inactive: [1] 0.045 | [2] -0.001 | [3] -0.054 | [4] 0.009 | [5] 0 | [6] 0.119 | [7] -0.005 | [8] 0.009 | [9] -0.023 | [10] -0.018

EIF2AK1 (UniProt Q9BQI3)
inactive: [1] -0.016 | [2] 0.087 | [3] 0.017 | [4] -0.02 | [5] 0.029 | [6] -0.027 | [7] -0.016 | [8] -0.02 | [9] -0.006 | [10] -0.01

ENO1, A0A2R8YEM5
inactive: [1] -0.019 | [2] 0.004 | [3] 0.011 | [4] -0.017 | [5] 0.031 | [6] 0.016 | [7] 0.009 | [8] 0 | [9] 0.032 | [10] -0.031

ENGASE (UniProt Q8NFI3)
inactive: [1] 0.036 | [2] 0 | [3] 0.043 | [4] -0.069 | [5] 0.008 | [6] 0.002 | [7] -0.04 | [8] 0.009 | [9] 0.043 | [10] 0.007

ESPL1 (UniProt Q14674)
UniProt Q14674, sequence (Q14674 whole entry, looked up): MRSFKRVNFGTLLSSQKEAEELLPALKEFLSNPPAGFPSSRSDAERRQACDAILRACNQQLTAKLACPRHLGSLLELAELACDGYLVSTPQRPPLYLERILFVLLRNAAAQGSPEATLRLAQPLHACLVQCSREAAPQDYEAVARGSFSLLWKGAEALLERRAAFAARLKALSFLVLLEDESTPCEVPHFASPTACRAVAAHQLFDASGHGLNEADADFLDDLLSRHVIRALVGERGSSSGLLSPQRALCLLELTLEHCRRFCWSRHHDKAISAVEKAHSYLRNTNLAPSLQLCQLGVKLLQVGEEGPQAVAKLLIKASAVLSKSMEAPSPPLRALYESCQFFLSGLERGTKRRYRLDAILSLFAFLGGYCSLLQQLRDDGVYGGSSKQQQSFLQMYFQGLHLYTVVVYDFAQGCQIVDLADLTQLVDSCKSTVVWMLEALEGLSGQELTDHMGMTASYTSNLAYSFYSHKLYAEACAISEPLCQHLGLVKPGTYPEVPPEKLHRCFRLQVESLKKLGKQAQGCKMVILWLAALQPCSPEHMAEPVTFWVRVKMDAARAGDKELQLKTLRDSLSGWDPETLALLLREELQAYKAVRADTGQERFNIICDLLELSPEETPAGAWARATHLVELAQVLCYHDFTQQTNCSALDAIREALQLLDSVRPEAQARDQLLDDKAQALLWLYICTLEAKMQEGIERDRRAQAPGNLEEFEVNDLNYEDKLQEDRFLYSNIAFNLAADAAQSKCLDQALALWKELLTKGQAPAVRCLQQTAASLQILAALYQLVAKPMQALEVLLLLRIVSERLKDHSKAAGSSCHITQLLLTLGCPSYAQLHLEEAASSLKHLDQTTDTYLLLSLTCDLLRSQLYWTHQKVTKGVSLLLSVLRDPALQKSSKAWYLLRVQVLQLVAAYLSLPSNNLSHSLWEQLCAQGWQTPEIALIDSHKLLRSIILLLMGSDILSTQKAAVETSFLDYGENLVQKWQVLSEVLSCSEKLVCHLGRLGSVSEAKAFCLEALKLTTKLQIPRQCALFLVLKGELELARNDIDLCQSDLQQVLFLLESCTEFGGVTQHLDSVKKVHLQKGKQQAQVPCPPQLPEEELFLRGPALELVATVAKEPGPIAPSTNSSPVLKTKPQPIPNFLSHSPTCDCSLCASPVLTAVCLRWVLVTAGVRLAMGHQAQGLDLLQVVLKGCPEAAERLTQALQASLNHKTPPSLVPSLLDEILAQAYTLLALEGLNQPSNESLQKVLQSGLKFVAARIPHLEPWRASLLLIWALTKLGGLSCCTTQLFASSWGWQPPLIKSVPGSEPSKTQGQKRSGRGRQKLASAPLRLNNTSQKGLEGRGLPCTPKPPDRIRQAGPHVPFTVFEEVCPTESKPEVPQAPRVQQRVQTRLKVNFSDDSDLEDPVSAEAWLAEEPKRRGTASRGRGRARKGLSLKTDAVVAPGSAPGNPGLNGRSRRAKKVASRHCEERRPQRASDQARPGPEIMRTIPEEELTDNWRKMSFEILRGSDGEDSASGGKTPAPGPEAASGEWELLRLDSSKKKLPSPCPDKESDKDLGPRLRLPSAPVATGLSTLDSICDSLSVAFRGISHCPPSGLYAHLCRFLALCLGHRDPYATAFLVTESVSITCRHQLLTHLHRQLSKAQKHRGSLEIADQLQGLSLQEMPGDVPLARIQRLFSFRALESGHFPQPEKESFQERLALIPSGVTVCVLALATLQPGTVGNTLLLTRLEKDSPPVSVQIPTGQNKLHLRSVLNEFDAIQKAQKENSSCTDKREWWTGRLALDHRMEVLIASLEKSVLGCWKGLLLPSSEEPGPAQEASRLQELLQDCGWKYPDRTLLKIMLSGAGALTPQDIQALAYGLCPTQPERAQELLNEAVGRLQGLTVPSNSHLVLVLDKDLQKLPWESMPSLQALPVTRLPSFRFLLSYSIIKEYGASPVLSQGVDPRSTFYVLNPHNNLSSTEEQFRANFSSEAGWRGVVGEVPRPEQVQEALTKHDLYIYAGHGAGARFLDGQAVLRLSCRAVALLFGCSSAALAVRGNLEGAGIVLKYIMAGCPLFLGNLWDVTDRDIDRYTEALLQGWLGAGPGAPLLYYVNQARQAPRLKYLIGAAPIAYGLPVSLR
inactive: [1] 0.147 | [2] 0.019 | [3] 0.074 | [4] -0.086 | [5] 0.009 | [6] -0.011 | [7] 0.054 | [8] -0.025 | [9] 0.006 | [10] -0.028

FTSJ3 (UniProt Q8IY81)
inactive: [1] 0.064 | [2] -0.157 | [3] 0.002 | [4] -0.014 | [5] -0.028 | [6] 0.025 | [7] 0.065 | [8] 0.012 | [9] 0.022 | [10] -0.018

GIGYF2 (UniProt Q6Y7W6)
inactive: [1] -0.011 | [2] -0.033 | [3] -0.024 | [4] -0.016 | [5] 0.018 | [6] 0.005 | [7] -0.005 | [8] 0.006 | [9] -0.005 | [10] 0.002
